The text below walks through data of PubChem BioAssay AID624255 (Broad Institute, 2012).

Structures are written as SMILES. Screen size: about 77,000 compounds; about 4,600 (6%) were called active. Roughly 1% stayed inconclusive and do not appear here. The list comes from a sample in which actives are over-represented; it also holds similar structures and randomly drawn compounds. Values without a mark were called inactive.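 The calls were made as follows: active = mean inhibition above about 93%, with at least 55% of replicates each passing it (limit read from the data, passing the limit was not always enough); inconclusive = only one of those two conditions holds; inactive = neither condition holds.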

This experiment can be described thus: T. cruzi intracellular proliferation inhibitors, primary screen, cell-based, beta-gal Tulahuen parasites, NIH3T3 host, luminescence (AID 624255). The conditions noted are these: T. cruzi beta-gal in NIH3T3, GalScreen luminescence, 90 h; at 8.34 µM; active compounds read high.
With `CC(=O)N(C)C[C@H]1Oc2cc(-c3ccc(C)cc3)ccc2S(=O)(=O)N([C@@H](C)CO)C[C@@H]1C`, the inhibition is 98.5%. Under `CC(=O)N(C)C[C@@H]1Oc2cc(-c3cccc(F)c3)ccc2S(=O)(=O)N([C@H](C)CO)C[C@H]1C` stands 31.3%; under `C[C@H]1CCCCO[C@@H](CN(C)C(=O)Cc2ccccc2)[C@@H](C)CN([C@@H](C)CO)C(=O)c2cc(NC(=O)c3ccccc3)ccc2O1`, 33.7%.

In the case of `C[C@@H]1CN([C@@H](C)CO)C(=O)c2cc(NC(=O)Nc3cccc4ccccc34)ccc2O[C@H]1CN(C)Cc1ccc(Cl)c(Cl)c1`, the inhibition is 97.7% (active). On to `CN(C)C(=O)c1cccc(-c2ccc3c(c2)[C@H]2[C@H](CCN2C(=O)Cc2ccccc2)[C@H](CO)N3)c1`, for which the inhibition is 80.1%. In the case of `CCCC#Cc1ccc2c(c1)O[C@@H](CN(C)C(=O)c1ccccc1F)[C@H](C)CN([C@H](C)CO)S2(=O)=O`, the inhibition was 97.6% (active). As for `COc1ccc(S(=O)(=O)Nc2ccc3c(c2)C(=O)N([C@H](C)CO)C[C@H](C)[C@@H](CN(C)S(C)(=O)=O)OCCCC[C@@H](C)O3)cc1`, the inhibition was 50.1%. The value for `Cc1ccc(S(=O)(=O)N2C[C@@H](O)COC[C@@H]3O[C@@H](CC(=O)N[C@H]4CCN(Cc5ccccc5)C4)CC[C@H]32)cc1` was -6.53%. Under `CC=Cc1ccc2n(c1=O)C[C@H]1[C@H](CO)[C@@H](C(=O)NCc3ccncc3)N(Cc3cncnc3)[C@@H]21` (mixture of isomers) stands 37.5%.

In the case of `CN(C)CC(=O)N1CCCCN2[C@@H](CO)[C@H](c3ccc(-c4cccnc4)cc3)[C@@H]2C1`, the inhibition was 73.9%.

As for `CN(C)C(=O)c1ccc(-c2ccc([C@@H]3[C@@H](CO)N4CCCCN(CC5CC5)C[C@H]34)cc2)cc1`, the inhibition is 11.3%. As to `O=C([C@H]1[C@H](CO)[C@H]2Cn3c(ccc(C4=CCCC4)c3=O)[C@@H]1N2C(=O)c1ccncc1)N1CCCCC1`, the inhibition is 34.7%.

`CC(=O)N1[C@@H](CO)[C@@H]2c3ccccc3N(S(=O)(=O)c3ccccc3)C[C@@H]21`: the inhibition was 17.9%. Under `OC[C@@H]1[C@H](c2ccc(C#CC3(O)CCCC3)cc2)[C@H]2CN(Cc3cncnc3)CCCCN12` stands 101% (active); under `O=C(NCc1cccc(F)c1)[C@H]1[C@H](CO)[C@H]2Cn3c(cccc3=O)[C@@H]1N2`, 23.3%; under `CCC(=O)N1CCCCN2[C@H](C1)[C@@H](c1ccc(/C=C/c3ccccc3)cc1)[C@@H]2CO`, 105% (active). Regarding `C[C@@H]1CN([C@@H](C)CO)C(=O)c2cc(NC(=O)C3CCCCC3)ccc2O[C@@H](C)CCCCO[C@@H]1CN(C)C(=O)Nc1ccccc1`, the inhibition was 3.47%. The value for `O=C(C[C@H]1CC[C@H]2[C@@H](COC[C@H](O)CN2S(=O)(=O)c2cccc(Cl)c2)O1)Nc1ccccc1` was 11.3%; that for `C[C@@H]1CN([C@H](C)CO)C(=O)c2cc(-c3ccccc3)cnc2O[C@H]1CN(C)C(=O)Nc1ccccc1` was -81.2%.

In the case of `CCCNC(=O)[C@H]1[C@H](CO)[C@H]2Cn3c(ccc(C4=CCCC4)c3=O)[C@H]2N1C(=O)CC1CC1`, the inhibition is -12.5%. Under `O=C([C@H]1[C@H](CO)[C@H]2Cn3c(ccc(-c4ccccc4)c3=O)[C@@H]1N2Cc1cccnc1)N1CCOCC1` stands 28.9%. Under `CN1c2ccc(-c3ccc(F)cc3)cc2[C@@H]2[C@@H](CCN2C(=O)c2cccnc2)[C@H]1CO` stands 84%; under `O=C(C[C@@H]1CC[C@@H](NC(=O)CC2CC2)[C@H](CO)O1)NCc1ccc(-c2ccccc2)cc1`, 36.4%; under `COCC(=O)Nc1ccc2c(c1)C(=O)N(C)[C@@H]1CC[C@H](CC(=O)NCC3CCCCC3)O[C@H]1CO2`, -49.4%.

For `O=C(Cc1ccccn1)N[C@H]1CC[C@@H](CC(=O)N2CCCCC2)O[C@@H]1CO`, the inhibition is -26%. Under `CCCNC(=O)C[C@@H]1CC[C@H]2[C@H](COc3ccc(NC(=O)c4ccc(Cl)cc4)cc3C(=O)N2C)O1` stands 29.6%. With `CNC[C@H]1Oc2cc(C#Cc3ccccn3)ccc2S(=O)(=O)N([C@H](C)CO)C[C@@H]1C`, the inhibition was 92.5%.

With `CCCNC(=O)c1cc2c(c(-c3cccc(-c4ccc(F)cc4)c3)n1)[C@@H](CCO)N([S@](=O)C(C)(C)C)C2`, the inhibition is 87.5%. Under `O=C(Nc1ccc(F)cc1)N1CCCCN2[C@H](CO)[C@H](c3ccc(-c4ccncc4)cc3)[C@@H]2C1` stands 67.2%; under `CCNC(=O)Nc1ccc2c(c1)C(=O)N(C)[C@@H]1CC[C@@H](CC(=O)NC3CCCCC3)O[C@H]1CO2`, 12.5%. The value for `C[C@H](CO)N1C[C@H](C)[C@H](CN(C)C(=O)CCC(F)(F)F)OCCCC[C@H](C)Oc2ccc(NS(C)(=O)=O)cc2C1=O` was -3.61%; that for `C[C@@H]1CN([C@@H](C)CO)C(=O)c2cc(NC(=O)Nc3ccc4c(c3)OCO4)ccc2O[C@@H](C)CCCCO[C@@H]1CN(C)Cc1ccccc1` was 41.8%; that for `O=C(C[C@@H]1CC[C@@H]2[C@H](COC[C@@H](O)CN2S(=O)(=O)c2ccccc2)O1)NCC1CCCCC1` was 34.1%. As to `O=C(c1cccc(F)c1)N1CCCCN2[C@H](CO)[C@@H](c3ccc(-c4cncnc4)cc3)[C@H]2C1`, the inhibition was 44.2%. Under `CNC[C@H]1OCCCC[C@H](C)Oc2ccc(NC(=O)Nc3c(C)noc3C)cc2C(=O)N([C@H](C)CO)C[C@H]1C` stands 104% (active); under `CN1C(=O)c2cc(NS(C)(=O)=O)ccc2OC[C@H]2O[C@H](CC(=O)NCc3ccccc3)CC[C@H]21`, -19.6%.

`COc1cccc(C(=O)Nc2ccc3c(c2)C(=O)N(C)C[C@@H](OC)[C@H](C)CN(C(=O)C2CCOCC2)[C@H](C)CO3)c1`: the inhibition is 9.28%.
